# Results from ChEMBL document CHEMBL4513216, “Probing the Open Global Health Chemical Diversity Library for Multistage-Active Starting Points for Next-Generation Antimalarials” (ACS Infect Dis, 2020).
# In all, about 69,000 compounds went through this assay and about 8,600 (12%) showed an effect of 50% or more. Many of the other results were omitted from the sample, so strong results are more common in it than they were.
# Tested on: Plasmodium berghei
# Assay: Screen against P. berghei liver stage (PbLuc), transformed with Luciferase, at 10uM
# Format: functional, HepG2
# Conditions: tested at 10 uM
row,SMILES,INHIBITION [%]
1,CC(C)NC(=O)[C@H]1C[C@H]2CN(C(=O)NCCc3ccccc3)C[C@@H]1O2,5.67
2,CN(C)S(=O)(=O)N1CCC2(COCc3cnc(-c4ccccc4)nc32)C1 (stereo unspecified),29.7
3,COc1ccc(O)c(C(=O)NCC2CCCN(C3CCOCC3)C2)c1 (stereo unspecified),14.3
4,O=C(NC1CC1)c1nc(COc2ccc3c(c2)OCO3)no1,35.1
5,Cc1cc2[nH]c(O)nc2cc1NCc1ccc(F)cc1,-5.64
6,c1ccc2sc(NCC3(N4CCOCC4)CCSC3)nc2c1 (stereo unspecified),18.3
7,CCOc1ccccc1N1CCN(c2nnc(C)o2)CC1,7.4
8,O=C1CCCCN1CSc1nnnn1-c1ccc(Cl)cc1,30.4
9,Cc1n[nH]c(C)c1Sc1ccccc1NC(=O)N1CCN(C)CC1,61.2
10,Cc1ccc(C(=O)NC2CC2)c(-n2cnnn2)c1C,28.6
11,Cc1ccn(-c2ccccc2NCc2cccnc2C)n1,-11.8
12,Cc1nc(C)n(C2CCCN(C(=O)c3csnn3)C2)n1 (stereo unspecified),11.6
13,COc1ccc(CN(Cc2cnc(N)nc2)CC2CCCO2)c(OC)c1 (stereo unspecified),23.2
14,COc1ccc(Cl)cc1CCNC(=O)NCc1ncnn1C,-23.5
15,CC(NC(=O)Nc1nccs1)c1ccncc1 (stereo unspecified),5.91
16,Cc1nc2n(n1)CC(NCc1nc(-c3ccccn3)no1)CC2 (stereo unspecified),0
17,COc1ccc(OCCN2CCC(c3ccnn3CCO)CC2)cc1,11.4
18,CSCc1cc(F)ccc1CNCc1cccnc1,35.4
19,CCn1cc(CN2CCCN(C(=O)c3ccccc3C)CC2)cn1,-57.4
20,CCCc1nnc2sc(CC3CN(Cc4ccccc4)CCO3)nn12 (stereo unspecified),59.2
21,Cc1ncsc1C(=O)NCC1CCC2(CCNCC2)CO1 (stereo unspecified),-10.9
22,CC(=O)NCCCC(=O)NC(C)c1nnc2n1CCC2 (stereo unspecified),1.75
23,O=C(c1ccc(Cl)cc1)N1CCn2c(nn(-c3ccncc3)c2=O)C1,49.9
24,CNC(=O)[C@@H]1[C@H]2CN(Cc3ccccn3)CCN2C[C@H]1c1ccccc1,8.61

row,SMILES,INHIBITION [%]
1,CN(C)C(=O)Cn1c2c(ccc1=O)CCN(Cc1cnn(C)c1)CC2,52.4
2,CCOCC1CN(C(=O)c2cccn2C)Cc2cnn(CC3CC3)c21 (stereo unspecified),19
3,O=C1CCC(CCC(=O)N2CCC2c2cccs2)=NN1 (stereo unspecified),11.2
4,Cc1cc(CNC(=O)NC(C)c2ccc(N3CCOCC3)cc2)no1 (stereo unspecified),35.1
5,Cc1cc2n(n1)CC(CNCc1ccc(OCC3CC3)nc1)CN2 (stereo unspecified),60.7
6,CC(C)CCn1cc(C(C(=O)O)N2CCCN(C3CCCC3)CC2)cn1 (stereo unspecified),33.9
7,Cc1nc(C2CCCN2C(=O)CCc2ccccc2)ncc1C(N)=O (stereo unspecified),18.3
8,c1ccc(OCC2C[C@@H]3[C@@H](C2)OCCN3Cc2ccoc2)nc1 (stereo partly specified),54.4
9,CN(C)CC(=O)N1CCc2ncnc(-c3ccsc3)c2CC1,70.4
10,Cc1ccc(NC(=O)C2CSCN2C(=O)c2cnccn2)cc1C (stereo unspecified),23.25
11,Cc1ccc(-n2cc(C)cn2)c(NC(=O)NC2(C)CCOC2)c1 (stereo unspecified),56.3
12,CC(CNC1CCN(c2ccccn2)CC1)Oc1ccc(F)cc1 (stereo unspecified),65.4
13,O=C(NC1CCCC1)C1CCN(c2cc(-n3ccnc3)ncn2)CC1,48
14,Oc1cc(CNCCN2CCCCC2)nc2c(F)cccc12,13.7
15,CS(=O)(=O)N1CCCC(n2nnn(-c3ccccc3)c2=O)C1 (stereo unspecified),17.55
16,O=C1CC(C(=O)NCc2ccccc2Oc2ccccc2F)CCN1 (stereo unspecified),8.38
17,Cc1nc(C2CCCN(C(=O)c3cnc(C)s3)C2)no1 (stereo unspecified),-38
18,CN(Cc1cc(Br)cn1C)C(=O)Cc1cccc(O)c1,50.8
19,Cc1cnn(CC2CCCN2C(=O)c2ccc(OCC3CC3)nc2)c1 (stereo unspecified),-15
20,COc1ccccc1N1CC(NC(=O)Cn2cc(C)nn2)CC1=O (stereo unspecified),-71.7
21,Cc1ccc(CN2CCCC3(CCC(=O)N3)CC2)s1 (stereo unspecified),-19.6
22,CCS(=O)(=O)N1CCC2(COCc3cnc(N4CCOCC4)nc32)C1 (stereo unspecified),-50.9
23,c1ccc(-c2nc(CCNCc3cccnc3)co2)cc1,45.3
24,Cc1cnn(CC2CN(c3ncnc4ccsc34)CCO2)c1 (stereo unspecified),83.7

row,SMILES,INHIBITION [%]
1,COCC(=O)NCCc1nc(N(C)C)ncc1-c1ccncc1,14.325
2,O=C1CCNc2ncc(-c3ccccc3Cl)cc2CN1C1CC1,50.2
3,Cc1cnc(N2CCC(c3ccncc3)CC2)nc1-c1ccnn1C,68
4,c1ccc(-c2nc(CN3CCCC3Cn3cccn3)no2)cc1 (stereo unspecified),44.3
5,Cc1nc(C)c(C(=O)NCCn2nc3ccccn3c2=O)s1,4.283
6,CN(C)CCOCC1CN(CCN(C)C)Cc2ccnn2C1 (stereo unspecified),-4.23
7,CCC(=O)Nc1cccc(OCC(=O)N[C@@H]2C[C@@H]3CC[C@H]2C3)c1,-23.4
8,Cc1cc(-c2nn(C)c(Cl)c2CN2CC[C@@](O)(C3CCC3)[C@H](C)C2)no1,33.9
9,O=C(Cc1ccccc1)N1Cc2nccn2CC(CN2CCCC2)C1 (stereo unspecified),11.3
10,O=C1NC2(CCN(C(=O)N3CCOCC3)CC2)CC1c1cccnc1 (stereo unspecified),9.34
11,CCn1cnnc1CCNC(=O)c1ccc(Br)cc1F,25.5
12,Cc1nc(CCC(N)=O)cc(C2CCCN2S(C)(=O)=O)n1 (stereo unspecified),26.1
13,CCN1CCN(C(C)CNC(=O)Nc2nnc(C(C)C)s2)CC1 (stereo unspecified),-11.6
14,COc1ccc(OC)c(CN2CCCCCC2c2cccs2)c1 (stereo unspecified),50.5
15,COc1ccc(Cc2nc3c([nH]2)CC(C)(C)CNC3=O)cc1OC,13.9
16,Cc1noc(C)c1S(=O)(=O)NCC(O)c1ccc2c(c1)CCO2 (stereo unspecified),42.3
17,CCOc1ccc(CN2CCC(c3ccn[nH]3)C2)cc1CO (stereo unspecified),43.85
18,Cc1nn(C)c(=O)c2nn(-c3cccc(Cl)c3)c(C)c12,37.2
19,Cn1cc(-n2cc3nc(N4CCOCC4)[nH]cc-3c2=O)cn1,-38.7
20,Cc1nn(C)c(Cl)c1C1CCCN1C(=O)c1ccc2c(c1)COC2 (stereo unspecified),7.12
21,CC1COCCN1Cc1nc(C(C)(C)C)no1 (stereo unspecified),15.2
22,COc1ccc(CCC(=O)N2CCN(c3nc(C)ns3)CC2)cc1,6.7
23,Cc1nccc(C(=O)N2CCOC(c3nc(C(C)C)n[nH]3)C2)n1 (stereo unspecified),-65.3
